Most compounds without a hit are left out; they make up all but 2.8% or so of the library.
POLH inh: qHTS for Inhibitors of Polymerase Eta. DNA polymerase eta (Homo sapiens), Q9Y253. recombinant Pol eta, fluorescent DNA replication assay. Potency, µM (highest dose often 114 µM), without a hit: at the top dose activity change, negative = inhibition, most hits filed as inhibitors. hit rate 1.2% among 390,000. AID 588591, 2011; also: potency is read from the fitted curve at half-maximal effect; % is scaled to controls: 0 for no effect and ±100 for the full control effect
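Fluorescent replication assay: 50 nM final substrate added after a 15 min room-temperature compound preincubation with 10 nM enzyme. Signal taken at 0 min and again at 10 min.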
POLK inh: qHTS for Inhibitors of Polymerase Kappa | Potency, µM (highest dose often 107 µM), without a hit: top-dose activity, negative = inhibition, most hits filed as inhibitors | hit rate 0.53% among 400,000 | purified Pol kappa, fluorescent DNA synthesis assay, 10 min | DNA polymerase kappa (Homo sapiens), Q9UBT6; also: potency is read from the fitted curve at half-maximal effect; % is scaled to controls: 0 for no effect and ±100 for the full control effect
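Inhibition of 10 nM Pol kappa is measured by a fluorescent read-out at 0 and 10 min following addition of 50 nM substrate (final), with a 15-min room-temperature compound preincubation.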
WRN helicase inh: qHTS for Inhibitors of WRN Helicase | hit rate 0.46% among 360,000 | Potency, µM (titrated, usually from 114 µM), inactives show top-dose activity change, negative = inhibition, usual class: inhibitors | Bifunctional 3'-5' exonuclease/ATP-dependent helicase WRN (Homo sapiens), Q14191 | WRN helicase unwinding, fluorescent forked duplex, kinetic; also: potency is read from the fitted curve at half-maximal effect; % is scaled to controls: 0 for no effect and ±100 for the full control effect; nearly all actives have a fitted effect of over 55% in size
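Kinetic fluorescence helicase assay: unwinding of a quenched forked DNA duplex (100 nM final) with 2 mM ATP final raises red fluorescence (525/598 nm). Compounds sat 15 min at room temperature with 20 nM WRN beforehand.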
POLI inh: qHTS for Inhibitors of Polymerase Iota | DNA polymerase iota (Homo sapiens), Q9UNA4 | Pol iota fluorescent replication assay, 10 min | Potency, µM (series often up to 115 µM), inactives show at the highest dose activity, negative = inhibition, hits mostly inhibitors | hit rate 1% among 390,000 | AID 588590, 2011; also: potency is read from the fitted curve at half-maximal effect
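Pol iota at 10 nM preincubated 15 min with compounds at room temperature; reaction started with fluorescent substrate, 50 nM final. Fluorescence read kinetically at 0 and 10 min; buffer-only wells as negative control.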
Pol beta inh: qHTS Assay for Inhibitors of DNA Polymerase Beta; P06746; Pol beta primer extension/strand displacement, fluorescence kinetic; Potency, µM (series often up to 114 µM), for inactives: top-dose activity change, negative = inhibition, most hits filed as inhibitors; hit rate 1.3% among 340,000; AID 485314, 2010; also: potency is read from the fitted curve at half-maximal effect; % is scaled to controls: 0 for no effect and ±100 for the full control effect
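Human Pol beta at 10 nM; strand-displacement substrate 50 nM final. Compound exposure 15 min at room temperature before start, reaction 10 min at room temperature.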
PI5P4Ka inh: qHTS for Inhibitors of phosphatidylinositol 5-phosphate 4-kinase (PI5P4K) | Phosphatidylinositol 5-phosphate 4-kinase type-2 alpha (Homo sapiens), P48426 | PI5P4Kalpha enzyme, ADP-Glo luminescence, 60 min; stronger effect = lower value | max response, % | hit rate 1.2% among 330,000 | AID 652105, 2013; active = max response of -50% or lower; inconclusive = between -30% and -50%; inactive = -30% or higher; also: value at the top dose of about 77 µM; % is scaled to controls: 0 for no effect and ±100 for the full control effect
Target sequence (P48426 whole entry, looked up): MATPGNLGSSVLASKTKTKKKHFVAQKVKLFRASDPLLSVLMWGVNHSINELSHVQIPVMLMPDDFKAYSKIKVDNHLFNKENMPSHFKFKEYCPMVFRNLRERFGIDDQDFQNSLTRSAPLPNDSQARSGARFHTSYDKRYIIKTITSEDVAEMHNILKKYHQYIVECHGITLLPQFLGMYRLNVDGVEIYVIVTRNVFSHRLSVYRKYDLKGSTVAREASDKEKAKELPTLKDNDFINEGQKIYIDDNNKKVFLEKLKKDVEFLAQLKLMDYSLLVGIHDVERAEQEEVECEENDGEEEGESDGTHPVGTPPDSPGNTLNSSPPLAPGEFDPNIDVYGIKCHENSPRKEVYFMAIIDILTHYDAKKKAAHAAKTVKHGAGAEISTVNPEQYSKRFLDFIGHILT
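Compounds were pin-transferred onto PI5P4Kalpha and substrate in HEPES pH 7.4 buffer with EGTA, CHAPS and 5% DMSO. ATP (5 microM final) started the reaction, which ran 60 minutes at room temperature before ADP-Glo detection.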
Numbers without * were called inactive; [ ] = dose if it differs, or a comment. Unless noted, calls follow the shape of the dose curve; as a rule, active = well fitted curve in the direction sought with a large enough effect; inconclusive = small, poorly fitted or top-dose-only effect, or another doubt; inactive = no such curve, though single readings can be large; an effect the other way counts as inactive or inconclusive.

For CCOc1ccc(CCNC(=O)c2nc(-c3cccc(F)c3)n3c2CCCCC3)cc1OCC the results were POLH inh -20.6%, POLK inh 89.1µM*, POLI inh inconclusive and Pol beta inh 3.9%.
`COc1ccc(-c2[nH]ncc2/C=N\NC(=O)c2cccs2)cc1OC` gave POLH inh -17.8%, POLK inh 1.6%, WRN helicase inh 6.0%, POLI inh 15.2%, Pol beta inh 0.3% and PI5P4Ka inh -16.0.
CC1=C(C(=O)OCc2ccccc2)C(c2ccc([N+](=O)[O-])cc2)NC(=O)N1CCCC(=O)O (stereo unspecified) was read as POLH inh -16.1%, POLK inh 0.9%, WRN helicase inh 0.6%, POLI inh 13.4%, Pol beta inh -3.0% and PI5P4Ka inh -68.2*.
Screening Nc1cc2sc(-c3ccc(C(=O)O)cc3)nc2cc1Cl returned POLH inh 31.6µM*, POLK inh -31.4%, WRN helicase inh -25.8%, POLI inh inconclusive, Pol beta inh inconclusive and PI5P4Ka inh inconclusive.
For COCCc1nn2c(=O)cc(COC(=O)c3ccc(C(C)(C)C)cc3)nc2s1 the results were POLH inh -12.1%, POLK inh 0.0%, POLI inh 2.3% and Pol beta inh 26.7%.
For O=C(CSc1nc(=O)n(Cc2ccncc2)c2c1CCC2)Nc1ccc(F)cc1F the results were POLH inh -18.2%, POLK inh 1.3%[60.1 µM], POLI inh 0.2% and Pol beta inh 8.4%.
For O=C1C(=C2CCCCC2)SC(=S)N1Cc1ccco1 the results were POLH inh inconclusive, POLK inh inconclusive, WRN helicase inh inconclusive, POLI inh inconclusive, Pol beta inh 25.1µM* and PI5P4Ka inh -26.8.
CN(c1ccccc1)c1ncnc2c1cnn2C was read as POLH inh -14.5%, POLK inh 4.5%[60.1 µM], POLI inh -13.2% and Pol beta inh 15.9%.
`Cc1cccc(Nc2nc(N)nc(N)c2N=O)c1` gave POLH inh -5.1%, POLK inh -4.3%, WRN helicase inh -11.8%, POLI inh 1.8% and PI5P4Ka inh -50.9*.
Screening CCN(Cc1ccccc1)c1ccc(/C=N/NS(=O)(=O)c2cccc([N+](=O)[O-])c2)cc1 returned POLH inh -12.2%, POLK inh -5.9%, WRN helicase inh -16.2%, POLI inh 6.7%, Pol beta inh -1.4% and PI5P4Ka inh -0.3.
Cc1cc(C)c2nc(N3CCCN(C(=O)c4ccco4)CC3)c(C#N)cc2c1 was read as POLH inh inconclusive, POLK inh -20.2%, WRN helicase inh -32.0%, POLI inh -10.5%, Pol beta inh 39.8µM* and PI5P4Ka inh inconclusive.
For COc1cc2[nH]c3c(=O)n(CCN4CCCCC4)cnc3c2cc1OC the results were POLH inh -2.2%, POLK inh 22.4µM*, WRN helicase inh -6.8%[57.1 µM], POLI inh 0.7%, Pol beta inh -16.2% and PI5P4Ka inh 2.7.
Screening Cc1ccccc1CNCCCSc1nnnn1C returned POLH inh -9.3%, POLK inh 1.7%, POLI inh 41.1% and Pol beta inh -0.1%.
Oc1ccc(-c2csc(Nc3ccccn3)n2)cc1O was read as POLH inh 17.8µM*, POLK inh inconclusive, WRN helicase inh -9.6%[11.6 µM], POLI inh inconclusive, Pol beta inh 7.94µM* and PI5P4Ka inh inconclusive.

Bioassay records from PubChem BioAssay.
